From PubChem BioAssay (NCATS)
Results filed as inconclusive are left out. Where a call stands in place of a potency, no number is given. Calls of active or inactive are those of the source. The call rests on the fitted dose curve; in most records, active means well fitted inhibition curve with a large enough effect; inconclusive means small, poorly fitted or top-dose-only effect; inactive means flat fitted curve, though single readings scatter.

Each compound was assayed against Calcium and integrin-binding protein 1 (Homo sapiens) (UniProt Q99828) (assay: Primary qHTS for Identification of Calcium Integrin Binding Protein 1 (CIB1) Competitor (AID 1508620;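 further: GST tagged CIB1 binding a fluorescein labelled alphaIIb integrin peptide tracer; top concentration of the series differs between compounds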)). Conditions: CIB1-GST / FITC-alphaIIb peptide fluorescence polarization; series mostly up to 57.7 µM.
Calcium and integrin-binding protein 1 (Homo sapiens), sequence (Q99828 whole entry, looked up): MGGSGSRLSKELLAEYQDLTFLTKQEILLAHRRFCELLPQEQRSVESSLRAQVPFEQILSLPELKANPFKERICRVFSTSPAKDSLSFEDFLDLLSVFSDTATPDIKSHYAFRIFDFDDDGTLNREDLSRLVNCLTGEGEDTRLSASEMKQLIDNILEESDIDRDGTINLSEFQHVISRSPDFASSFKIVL
Summary of the method: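 Fluorescence polarization competition: CIB1-GST (1 uM final) preincubated with compound 15 min at room temperature, then FITC-labeled alphaIIb peptide (100 nM final) added for another 15 min. Polarization read at Ex 480/Em 540.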

Which Potency does the source give for `CC(=O)NC(C(=O)OC1CCC(C)(C)C2CC=C3C(=O)OCC3(O)C12C)C(C)C` (centres undefined) here?
The Potency was “inactive”.

With `COc1cc(C(=O)OC[C@H]2O[C@H](O[C@@]3(CO)O[C@@H](CO)[C@H](O)[C@H]3O)[C@H](O)[C@@H](O)[C@@H]2O)ccc1O` as the compound, how does the Potency read?
Its Potency is “inactive”.

How did the Potency turn out when `O=C(OCc1cccc(O)c1O[C@@H]1O[C@H](CO)[C@@H](O)[C@H](O)[C@H]1O)C1(O)C(=O)C2C=CC1C1C=CC(=O)C(O)(C(=O)OCc3cccc(O)c3O[C@@H]3O[C@H](CO)[C@@H](O)[C@H](O)[C@H]3O)C21` (some centres undefined) was run?
Its Potency is “inactive”.

For `C[C@@H]1O[C@@H](O[C@H]2[C@H](O[C@H]3CC[C@@]4(C)C(CC[C@]5(C)C4CC=C4[C@@H]6CC(C)(C)CC[C@]6(C(=O)O)CC[C@]45C)[C@]3(C)CO)OC[C@H](O)[C@@H]2O)[C@H](O)[C@H](O[C@@H]2OC[C@@H](O)[C@H](O)[C@H]2O)[C@H]1O` (some centres undefined), which Potency is on record?
Its Potency is “inactive”.

For `CCOC(=O)[C@H](CCc1ccccc1)CC1(C(=O)N[C@H]2CCc3ccccc3N(CC(=O)O)C2=O)CCCC1`, which Potency is on record?
The Potency was “inactive”.

Which Potency does the source give for `CCC[C@@H]1C[C@@H](C(=O)N[C@H](C(C)Cl)[C@H]2O[C@H](SC)[C@H](O)[C@@H](O)[C@H]2O)N(C)C1` (some centres undefined) here?
Its Potency is “inactive”.

For `C[C@@H]1O[C@@H](O[C@@H]2[C@@H](O)[C@@H](O)[C@H](O[C@@H]3[C@@H](O)[C@@H](O[C@]4(CO)O[C@H](CO)[C@@H](O)[C@@H]4OC(=O)/C=C/c4ccc(O)cc4)O[C@H](CO)[C@H]3OC(=O)/C=C/c3ccc(O)cc3)O[C@H]2C)[C@H](O)[C@H](O)[C@H]1O`, which Potency is on record?
Its Potency is “inactive”.

For `CCCCS(=O)(=O)Nc1ncnc(OCCOc2ncc(Br)cn2)c1-c1ccc(Br)cc1`, which Potency is on record?
The Potency was “inactive”.

`COc1cccc2c1CCC[C@H]2CN(C)CCc1ccc2ccoc2c1` was tested. Which Potency did it give?
The Potency was “inactive”.

With `COc1ccccc1CC(C(=O)O)N(C)C(=O)c1ccccc1` (centres undefined) as the compound, how does the Potency read?
Its Potency is “inactive”.

Which Potency does the source give for `COC(=O)C1=COC(O[C@@H]2O[C@H](CO)[C@@H](O)[C@H](O)[C@H]2O)/C(=C\COC(=O)c2ccc(OC3OC(CO)C(O)C(O)C3O)c(OC)c2)C1CC(=O)OCCc1ccc(O)cc1` (some centres undefined) here?
Its Potency is “inactive”.

With `COC(=O)C1C(c2ccc(O)cc2)C(C(=O)OC)C1c1ccc(O)cc1` (centres undefined) as the compound, how does the Potency read?
The Potency was “inactive”.

`C=C[C@](C)(CC/C=C(\C)C(=O)O)O[C@@H]1OC[C@H](O)[C@H](O)[C@H]1O` was tested. Which Potency did it give?
The Potency was “inactive”.

`C=C1CC[C@H]2[C@@](C)(CCC(O)[C@@]2(C)CO)[C@@H]1C/C=C(/C(=O)O)C(O)CO` (some centres undefined) was tested. Which Potency did it give?
Its Potency is “inactive”.

`CC(=O)N[C@H]1CCN(c2ccc(C3=NOC(CN[S+](=O)([O-])C(C)C)C3)cc2F)C1` (some centres undefined) was tested. Which Potency did it give?
Its Potency is “inactive”.

`CC(C)NC[C@H](O)COc1ccc(CCOCC2CC2)cc1` was tested. Which Potency did it give?
The Potency was “inactive”.

With `C[C@@H]1O[C@@H](O[C@H]2[C@H](O)[C@@H](O)[C@H](OC[C@H]3O[C@@H](OC(=O)[C@]45CCC(C)(C)C[C@H]4C4=CCC6[C@@]7(C)C[C@H](O)[C@H](O[C@@H]8O[C@H](CO)[C@@H](O)[C@H](O)[C@H]8O)[C@@](C)(C(=O)O)C7CC[C@@]6(C)[C@]4(C)CC5)[C@H](O[C@@H]4O[C@H](CO)[C@@H](O)[C@H](O)[C@H]4O)[C@@H](O)[C@@H]3O)O[C@@H]2CO)[C@H](O)[C@H](O)[C@H]1O` (some centres undefined) as the compound, how does the activity change, negative = inhibition read?
The activity change, negative = inhibition was 0.065% [at 12.4 µM] (inactive).

Which Potency does the source give for `O=C(O)CCc1cccc(O[C@@H]2O[C@H](CO)[C@@H](O)[C@H](O)[C@H]2O)c1O` here?
Its Potency is “inactive”.

With `CN1C(=O)c2ccccc2-n2c(nc3ccccc3c2=O)/C1=C/c1ccccc1` as the compound, how does the Potency read?
The Potency was “inactive”.

For `CC(CCC1C(C(=O)O)=CC(=O)CC1(C)C)O[C@@H]1O[C@H](CO)[C@@H](O)[C@H](O)[C@H]1O` (some centres undefined), which Potency is on record?
The Potency was “inactive”.

How did the Potency turn out when `CC(O)(CC(=O)O)CC(=O)O[C@@H]1[C@@H](O)[C@H](OCCc2ccccc2)O[C@H](CO)[C@H]1O` (some centres undefined) was run?
The Potency was “inactive”.

How did the Potency turn out when `N[C@@H](CC(=O)N1CCn2c(nnc2C(F)(F)F)C1)Cc1[nH]nc2c(F)c(F)ccc12` was run?
Its Potency is “inactive”.

With `C/C(=C\CCC(C)(O)c1ccc(C)cc1)C(=O)O` (centres undefined) as the compound, how does the Potency read?
The Potency was “inactive”.

For `OC1COC(OCC2OC(OCCc3ccccc3)C(O)C(O)C2O)C(O)C1O` (centres undefined), which Potency is on record?
Its Potency is “inactive”.

For `C[C@H]1C[C@H]2[C@@H]3CCC4=CC(=O)C=C[C@]4(C)[C@@]3(F)[C@@H](O)C[C@]2(C)[C@@]1(O)C(=O)COP(=O)(O)O`, which Potency is on record?
The Potency was “inactive”.

`C=CC(C)(C)O[C@@H]1O[C@H](CO[C@@H]2OC[C@](O)(CO)[C@H]2O)[C@@H](O)[C@H](O)[C@H]1O` was tested. Which Potency did it give?
The Potency was “inactive”.

`COC(=O)[C@H](OC(C)=O)[C@H]1C(C)(C)C(=O)[C@H]2CC3=C4CC(=O)O[C@@H](c5ccoc5)[C@]4(C)CCC3[C@@]1(C)C2=O` (some centres undefined) was tested. Which Potency did it give?
Its Potency is “inactive”.

`C=C1CC[C@H]2[C@@](C)(CCC[C@@]2(C)C(=O)O)[C@@H]1CCC(C)CCO` (some centres undefined) was tested. Which Potency did it give?
Its Potency is “inactive”.

With `CCCCNC(=O)[C@@H]1Cc2ccccc2N1C(=O)[C@@H](N)CC` as the compound, how does the Potency read?
Its Potency is “inactive”.

`Cc1nn(C)c(COc2ccc(N3CCN(S(=O)(=O)N(C)C)CC3)cc2)c1-c1cccc2c(CCCOc3cccc4ccccc34)c(C(=O)O)n(CCN3CCOCC3)c12` was tested. Which Potency did it give?
The Potency was “inactive”.

Which Potency does the source give for `Cc1c(-c2ccnn2C)cc(C(=O)NCc2ccc(S(C)(=O)=O)cn2)c(=O)n1-c1cccc(C(F)(F)F)c1` here?
Its Potency is “inactive”.

Which Potency does the source give for `COC(=O)[C@@]1(O)C=CC[C@@H]2[C@@]3(C)C[C@@H](c4ccoc4)OC(=O)[C@H]3CC[C@]21C` here?
Its Potency is “inactive”.

With `CC1(C)CC[C@]2(C(=O)O)CC[C@]3(C)C(=CCC4[C@@]5(C)C[C@H](O)[C@H](O[C@@H]6OC[C@H](O)[C@H](O)[C@H]6O)[C@@](C)(CO)C5CC[C@]43C)[C@@H]2C1` (some centres undefined) as the compound, how does the Potency read?
Its Potency is “inactive”.

How did the Potency turn out when `COc1cc(/C=C/CO)ccc1O[C@@H]1O[C@H](CO)[C@@H](O)[C@H](O)[C@H]1O` was run?
The Potency was “inactive”.

For `N#Cc1ccc2[nH]c(O)c(-c3ccc(CN4CCOCC4)cn3)c2c1`, which Potency is on record?
The Potency was “inactive”.

For `CC1CCC23COC(=O)C2=CC(O)CC3C1(C)CCC1=CC(=O)OC1O` (centres undefined), which Potency is on record?
Its Potency is “inactive”.

How did the Potency turn out when `c1ccc(C(OC2CCN(CCCc3nn[nH]n3)CC2)c2ccccc2)cc1` was run?
Its Potency is “inactive”.

`CC1(C)C(=O)N2c3ccccc3[C@]3(CC(n4cnc5ccccc5c4=O)C(=O)O3)[C@H]2N1O` (some centres undefined) was tested. Which Potency did it give?
Its Potency is “inactive”.

For `COc1c(C(CC(C)C)OC(C)=O)ccc(Oc2c(O)cc(C)cc2/C=C/C(C)=O)c1C(=O)O` (centres undefined), which Potency is on record?
Its Potency is “inactive”.
